According to PubChem BioAssay:
Activity calls are given as the source filed them.

Tests used:
[1] = binders of probe aFSTL3 on microarray, primary screen, stem cell growth factor project, biochemical, small-molecule microarray, fluorescence 635/667 (AID 1064); details: higher = more signal;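 note: measures binding of the biotinylated anti-FSTL3 antibody to printed compounds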
[2] = binders from COS7 lysate, DM2A8 probe, primary screen, torsin A project, cell lysate, small-molecule microarray, fluorescence 635/667 (AID 1065); details: higher = more signal, COS7 lysate expressing mutant human TOR1A
[3] = binders of probe aFGF2 on microarray, primary screen, stem cell growth factor project, biochemical, small-molecule microarray, fluorescence 635/667 (AID 1067); details: higher = more signal;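 note: measures binding of biotinylated aFGF2 protein to printed compounds on slides; z-score merges feature fluorescence and signal-to-noise across triplicate slides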
[4] = binders of probe aFGF10 on microarray, primary screen, stem cell growth factor project, biochemical, small-molecule microarray, fluorescence 635/667 (AID 1071); details: higher = more signal;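 note: score merges 667 nm spot intensity and signal to noise from triplicate slides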
[5] = molecular target: Neurogenic locus notch homolog protein 2 (Homo sapiens) (UniProt Q04721); assay: Notch2 binders on small-molecule microarrays, primary screen, biochemical, small-molecule microarray, 635 nm fluorescence, stem cell growth factors (AID 1073); details: Notch2 binding, higher = more signal
Neurogenic locus notch homolog protein 2 (Homo sapiens), sequence (Q04721 whole entry, looked up, canonical isoform): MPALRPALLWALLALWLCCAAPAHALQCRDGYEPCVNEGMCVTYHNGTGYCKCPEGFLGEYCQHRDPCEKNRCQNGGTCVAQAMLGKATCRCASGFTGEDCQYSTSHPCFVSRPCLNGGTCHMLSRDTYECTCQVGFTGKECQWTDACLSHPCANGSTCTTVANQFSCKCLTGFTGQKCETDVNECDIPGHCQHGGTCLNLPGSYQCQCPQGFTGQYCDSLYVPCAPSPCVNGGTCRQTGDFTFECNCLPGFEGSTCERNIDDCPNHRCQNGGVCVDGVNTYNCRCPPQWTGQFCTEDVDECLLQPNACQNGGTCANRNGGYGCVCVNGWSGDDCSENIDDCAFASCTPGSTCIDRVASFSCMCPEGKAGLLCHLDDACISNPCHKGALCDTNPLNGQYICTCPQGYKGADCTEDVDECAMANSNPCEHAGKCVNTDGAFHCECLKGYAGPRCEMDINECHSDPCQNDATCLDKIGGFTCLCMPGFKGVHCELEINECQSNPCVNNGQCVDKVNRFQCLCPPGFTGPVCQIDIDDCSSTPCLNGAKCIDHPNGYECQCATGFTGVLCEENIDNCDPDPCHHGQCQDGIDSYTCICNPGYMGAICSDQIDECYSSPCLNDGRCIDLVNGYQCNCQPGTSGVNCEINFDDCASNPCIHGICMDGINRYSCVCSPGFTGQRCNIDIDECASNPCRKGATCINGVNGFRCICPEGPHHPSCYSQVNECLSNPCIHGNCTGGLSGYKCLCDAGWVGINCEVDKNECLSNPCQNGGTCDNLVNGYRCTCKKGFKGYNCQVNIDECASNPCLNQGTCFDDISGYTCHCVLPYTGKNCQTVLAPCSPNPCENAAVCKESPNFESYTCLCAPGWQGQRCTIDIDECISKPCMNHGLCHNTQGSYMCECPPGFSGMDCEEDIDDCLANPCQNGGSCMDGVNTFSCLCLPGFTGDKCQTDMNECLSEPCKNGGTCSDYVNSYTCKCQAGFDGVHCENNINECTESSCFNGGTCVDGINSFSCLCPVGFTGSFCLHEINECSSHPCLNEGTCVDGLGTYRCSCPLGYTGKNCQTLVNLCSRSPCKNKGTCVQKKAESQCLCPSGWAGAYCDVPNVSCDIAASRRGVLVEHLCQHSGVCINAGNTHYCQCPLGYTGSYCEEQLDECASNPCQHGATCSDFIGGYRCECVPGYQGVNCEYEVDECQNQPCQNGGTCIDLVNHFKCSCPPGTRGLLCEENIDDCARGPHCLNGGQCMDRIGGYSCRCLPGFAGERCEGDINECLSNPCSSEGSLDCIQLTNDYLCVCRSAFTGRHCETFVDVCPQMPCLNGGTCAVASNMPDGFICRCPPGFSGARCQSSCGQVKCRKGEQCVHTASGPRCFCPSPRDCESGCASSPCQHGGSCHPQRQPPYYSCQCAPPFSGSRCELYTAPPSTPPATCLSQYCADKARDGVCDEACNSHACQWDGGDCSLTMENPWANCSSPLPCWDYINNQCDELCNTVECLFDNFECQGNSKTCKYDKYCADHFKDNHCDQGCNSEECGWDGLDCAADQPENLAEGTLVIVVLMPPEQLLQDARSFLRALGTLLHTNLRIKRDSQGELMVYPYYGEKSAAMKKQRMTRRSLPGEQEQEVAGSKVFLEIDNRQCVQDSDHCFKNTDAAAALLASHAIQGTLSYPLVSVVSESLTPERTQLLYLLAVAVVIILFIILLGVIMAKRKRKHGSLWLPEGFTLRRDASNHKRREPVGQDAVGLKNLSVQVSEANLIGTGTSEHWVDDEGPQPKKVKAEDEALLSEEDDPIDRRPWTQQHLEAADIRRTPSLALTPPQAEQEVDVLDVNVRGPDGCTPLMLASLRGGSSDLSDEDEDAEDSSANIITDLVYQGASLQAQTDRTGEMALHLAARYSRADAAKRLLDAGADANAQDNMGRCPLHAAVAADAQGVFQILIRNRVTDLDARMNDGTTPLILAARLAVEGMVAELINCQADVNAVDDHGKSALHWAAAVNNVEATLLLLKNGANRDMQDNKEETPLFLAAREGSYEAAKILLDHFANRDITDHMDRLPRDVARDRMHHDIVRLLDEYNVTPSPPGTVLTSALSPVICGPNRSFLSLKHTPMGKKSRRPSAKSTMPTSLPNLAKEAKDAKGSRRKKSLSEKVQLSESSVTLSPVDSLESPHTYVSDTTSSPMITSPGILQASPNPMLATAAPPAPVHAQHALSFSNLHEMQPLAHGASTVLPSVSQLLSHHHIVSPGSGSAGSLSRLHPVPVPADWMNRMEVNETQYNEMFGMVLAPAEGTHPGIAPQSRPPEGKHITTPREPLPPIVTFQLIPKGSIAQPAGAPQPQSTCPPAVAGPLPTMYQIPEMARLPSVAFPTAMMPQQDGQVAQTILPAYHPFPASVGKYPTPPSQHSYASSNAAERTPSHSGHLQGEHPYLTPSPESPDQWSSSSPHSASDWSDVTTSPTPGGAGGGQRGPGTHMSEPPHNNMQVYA

[6] = molecular target: Pro-neuregulin-1, membrane-bound isoform (Homo sapiens) (UniProt Q02297); assay: NRG1 binders on small-molecule microarrays, primary screen, psychiatric disease protein project, biochemical, small-molecule microarray, fluorescence 635/667 (AID 1075); details: NRG1 binding, 635 nm fluorescence, higher = more signal;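 note: score combines 667 nm spot fluorescence with signal to noise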
Pro-neuregulin-1, membrane-bound isoform (Homo sapiens), sequence (Q02297 whole entry, looked up, the tested form may be a part, canonical isoform): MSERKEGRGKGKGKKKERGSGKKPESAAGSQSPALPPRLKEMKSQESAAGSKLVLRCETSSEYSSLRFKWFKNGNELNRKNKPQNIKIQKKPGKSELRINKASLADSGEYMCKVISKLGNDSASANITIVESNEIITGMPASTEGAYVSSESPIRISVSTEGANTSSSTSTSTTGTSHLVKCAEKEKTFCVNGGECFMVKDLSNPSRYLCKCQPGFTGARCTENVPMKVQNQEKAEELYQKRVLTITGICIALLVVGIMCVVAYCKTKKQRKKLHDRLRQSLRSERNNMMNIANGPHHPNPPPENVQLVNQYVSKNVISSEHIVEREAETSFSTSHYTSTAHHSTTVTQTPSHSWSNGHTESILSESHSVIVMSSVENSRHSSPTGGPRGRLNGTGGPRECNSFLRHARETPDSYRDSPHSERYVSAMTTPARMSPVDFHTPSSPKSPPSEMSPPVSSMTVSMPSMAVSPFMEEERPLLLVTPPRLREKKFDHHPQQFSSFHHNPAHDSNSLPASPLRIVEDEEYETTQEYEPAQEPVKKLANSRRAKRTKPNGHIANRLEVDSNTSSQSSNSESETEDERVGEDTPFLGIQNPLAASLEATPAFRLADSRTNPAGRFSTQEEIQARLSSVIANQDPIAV

[7] = test system: Neuregulin-1 EGF-like domain; assay: binders of neuregulin-1 EGF-like domain, primary screen, biochemical, small-molecule microarray, 635 nm fluorescence (AID 1081); details: small-molecule microarray binding, higher = more signal;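 note: binding of the protein to compounds printed on small-molecule microarray slides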
[8] = FRG1 promoter luciferase signal modulators, primary screen, FRG1 inhibition for FSHD, cell-based, C2C12 myotubes, firefly/Renilla luciferase, luminescence (AID 1084); details: higher = more signal, called active from +8 up or from −8 down
[9] = binders of probe aFST on microarray, primary screen, stem cell growth factor project, biochemical, small-molecule microarray, fluorescence 635/667 (AID 1086); details: higher = more signal;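 note: score merges 667 nm fluorescence with signal-to-noise of each printed compound spot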
[10] = binders of probe aHhip on microarray, primary screen, stem cell growth factor project, biochemical, small-molecule microarray, fluorescence 635/667 (AID 1087); details: higher = more signal;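 note: score merges spot fluorescence at 667nm with spot signal to noise ratio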

SMILES: C[C@]1(C(=O)NCc2ccccc2)c2ccccc2C(=O)N(Cc2ccc(OC(F)(F)F)cc2)[C@H]1c1ccc(CO)cc1
- composite z-score [1]: 0.161
- composite z-score [2]: 1.14
- composite z-score [3]: -0.0507
- composite z-score [4]: -0.0562
- composite z-score [5]: -0.323
- composite z-score [6]: 0.349
- composite z-score [7]: 0.711
- z-score [8]: -4.27 (inactive)
- composite z-score [9]: -0.409
- composite z-score [10]: -0.431

SMILES: CCOC(=O)C[C@H]1[C@H](OC(=O)c2ccc(C(=O)c3ccccc3)cc2)[C@@H](NC(=O)C2CCCCC2)c2cc(OCCCO)ccc2N1C(=O)c1ccccc1
- composite z-score [1]: -0.379
- composite z-score [2]: -0.248
- composite z-score [3]: -0.0478
- composite z-score [4]: 0.494
- composite z-score [5]: 1.02
- composite z-score [6]: 0.857
- composite z-score [7]: 0.95
- z-score [8]: -0.541 (inactive)
- composite z-score [9]: 0.253
- composite z-score [10]: 0.682

SMILES: CC(C)C(=C=CC[C@H](O)c1ccccc1OCCO)C[C@H](O)c1ccccn1
- composite z-score [1]: -0.102
- composite z-score [2]: 1.51
- composite z-score [3]: -0.125
- composite z-score [4]: 0.486
- composite z-score [5]: 0.695
- composite z-score [6]: 1.66
- composite z-score [7]: 1.36
- z-score [8]: -1.68 (inactive)
- composite z-score [9]: 0.164
- composite z-score [10]: -0.201

SMILES: CCCCCCc1nc(CCCc2cc3c(c(CCCCCC)n2)[Si](C(C)C)(C(C)C)OC3)cc2c1[Si](C(C)C)(C(C)C)OC2
- composite z-score [1]: -0.0039
- composite z-score [2]: 0.0271
- composite z-score [3]: -0.149
- composite z-score [4]: -0.408
- composite z-score [5]: -0.955
- composite z-score [6]: -0.247
- composite z-score [7]: -0.774
- z-score [8]: 0.521 (inactive)
- composite z-score [9]: -0.344
- composite z-score [10]: 0.0274

SMILES: Cc1ccccc1C(O)C1C=CC2C(=O)N(C)C(=O)C2N1N1CCCCC1 (stereo not given)
- composite z-score [1]: 0.363
- composite z-score [2]: 0.831
- composite z-score [3]: 0.108
- composite z-score [4]: 1.13
- composite z-score [5]: 1.54
- composite z-score [6]: 1.42
- composite z-score [7]: 1.38
- z-score [8]: 0.703 (inactive)
- composite z-score [9]: 0.927
- composite z-score [10]: -0.0296

SMILES: O=C(NCc1ccccc1)[C@]1(CCS(=O)(=O)c2ccccc2)N=C(c2ccc(OCCCO)cc2)O[C@@H]1c1ccccc1
- composite z-score [1]: 0.0169
- composite z-score [2]: 0.938
- composite z-score [3]: 0.0485
- composite z-score [4]: 1.05
- composite z-score [5]: 1.68
- composite z-score [6]: 1.48
- composite z-score [7]: 1.18
- z-score [8]: -2.35 (inactive)
- composite z-score [9]: 1.31
- composite z-score [10]: -0.378

SMILES: Cc1ccc(S[C@]2(C(=O)O)CC(=O)N(C3Cc4ccccc4C3)[C@@H]2c2ccc(CO)cc2I)cc1
- composite z-score [1]: 1.43
- composite z-score [2]: -0.269
- composite z-score [3]: -0.0692
- composite z-score [4]: 0.117
- composite z-score [5]: -0.634
- composite z-score [6]: 0.899
- composite z-score [7]: 0.78
- z-score [8]: 0.788 (inactive)
- composite z-score [9]: -0.154
- composite z-score [10]: -0.0581

SMILES: CC(=O)Nc1cc(Br)ccc1C(=O)O
- composite z-score [1]: -0.135
- composite z-score [2]: -0.387
- composite z-score [3]: 0.0308
- composite z-score [4]: 0.239
- composite z-score [5]: 0.425
- composite z-score [6]: 0.541
- composite z-score [7]: 0.748
- z-score [8]: 0.466 (inactive)
- composite z-score [9]: 0.353
- composite z-score [10]: -0.221
